Source: PubChem BioAssay (NCI)
This is part of a sample that, as a whole, favours compounds with a hit. Of some 79,000 tested, about 15% had one in any assay. Activity calls are given as the source filed them. No stated cut-off is given here; in the data, active means growth inhibition above about 70%; inactive means the rest.

Key:
[1] = NCI Yeast Anticancer Drug Screen. Data for the rad50 strain (AID 155);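 further: 0% = growth of vehicle-only cultures of the same strain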; details: S. cerevisiae rad50 strain growth inhibition, hits give high values
Method in brief: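 Cells are treated with compound, grown, and their growth is then scored against vehicle-only cultures of the same repair-deficient yeast strain.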

[2] = NCI Yeast Anticancer Drug Screen. Data for the mec2-1 strain (AID 157); details: S. cerevisiae mec2-1 strain, hits give high values
Method in brief: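 Readout is yeast growth inhibition, normalised to vehicle-treated controls, in the mec2-1 strain exposed to compound.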

[3] = NCI Yeast Anticancer Drug Screen. Data for the sgs1 mgt1 strain (AID 161);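 further: 0% = growth of cultures given vehicle only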; details: S. cerevisiae sgs1 mgt1 strain, hits give high values
Method in brief: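 This yeast growth screen uses a strain with defined DNA-repair lesions; compound-treated growth is compared with vehicle-treated growth.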

[4] = NCI Yeast Anticancer Drug Screen. Data for the cln2 rad14 strain (AID 165);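 further: 0% = growth equal to vehicle treated cultures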; details: S. cerevisiae cln2 rad14 strain, hits give high values
Method in brief: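 Relative to vehicle controls, growth inhibition of compound-treated cln2 rad14 yeast was recorded.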

[5] = NCI Yeast Anticancer Drug Screen. Data for the bub3 strain (AID 167); details: S. cerevisiae bub3 mutant strain, hits give high values
Method in brief: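 Part of a panel of yeast mutants defective in DNA damage repair or cell cycle regulation. Each strain is grown with compound, and inhibition is calculated relative to solvent-treated cultures.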

[6] = NCI Yeast Anticancer Drug Screen. Data for the mlh1 rad18 strain (AID 175); details: S. cerevisiae mlh1 rad18 strain growth inhibition, hits give high values
Method in brief: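 Test agents were incubated with a yeast strain of defined genotype (DNA damage repair defect). Inhibition of growth was derived by comparison with vehicle-exposed cultures.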

[7] = at 5.0 µM (retest, dose inferred, filed as 0.5)
[8] = at 50.0 µM (retest, dose inferred, filed as 5.0)

Measured: growth inhibition

Oc1ccc(C2Oc3ccccc3C=C2c2ccccc2)cc1 (configuration not stated)
active: [1]; [8] 98% | [2]; [8] 99% | [3]; [8] 99% | [4]; [8] 99% | [5]; [8] 99% | [6]; [7] 81% | [6]; [8] 98%
inactive: [1]; [7] 51% | [1]; at 50.0 µM -10.4% | [2]; [7] 58% | [2]; at 50.0 µM -25.8% | [3]; [7] 61% | [3]; at 50.0 µM -5.2% | [4]; [7] 15% | [4]; at 50.0 µM -14.8% | [5]; [7] 13% | [5]; at 50.0 µM -1.25% | [6]; at 50.0 µM -7.45%

O=S1(=O)C(C(O)(c2ccccc2)c2ccccc2)CCCN1c1ccccc1 (configuration not stated)
active: [1]; at 50.0 µM 76.5% | [3]; at 50.0 µM 70.5%
inactive: [1]; [7] 4% | [1]; [8] 32% | [2]; [7] -8% | [2]; [8] 0% | [2]; at 50.0 µM 31.4% | [3]; [7] -1% | [3]; [8] 16% | [4]; [7] 1% | [4]; [8] -19% | [4]; at 50.0 µM 12.2% | [5]; [7] 0% | [5]; [8] 3% | [5]; at 50.0 µM 21.4% | [6]; [7] -2% | [6]; [8] -87% | [6]; at 50.0 µM 25.4%

CC(c1ccccc1)c1cc(C(C)(C)C)ccc1O (configuration not stated)
active: [1]; [8] 99% | [1]; at 50.0 µM 99.6% | [2]; [8] 100% | [2]; at 50.0 µM 99.8% | [3]; [8] 71% | [3]; at 50.0 µM 99.7% | [4]; [8] 100% | [4]; at 50.0 µM 99.3% | [5]; [8] 99% | [5]; at 50.0 µM 99.4% | [6]; [8] 99% | [6]; at 50.0 µM 99.3%
inactive: [1]; [7] -4% | [2]; [7] -25% | [3]; [7] -2% | [4]; [7] -12% | [5]; [7] -8% | [6]; [7] -19%

CCCCN(CCCC)CCNc1ccc(NS(=O)(=O)c2ccccc2)c2sc3ccccc3c(=O)c12
active: [1]; [8] 96% | [1]; at 50.0 µM 96.8% | [2]; [8] 95% | [2]; at 50.0 µM 97.8% | [3]; [8] 96% | [3]; at 50.0 µM 98.2% | [4]; [8] 96% | [4]; at 50.0 µM 93.3% | [5]; [8] 94% | [5]; at 50.0 µM 96.4% | [6]; [7] 96% | [6]; [8] 94% | [6]; at 50.0 µM 95.3%
inactive: [1]; [7] 43% | [2]; [7] 21% | [3]; [7] 54% | [4]; [7] 31% | [5]; [7] 32%

c1csc(-c2nccc3c2[nH]c2ccccc23)c1
inactive: [1]; [7] -18% | [2]; [7] -17% | [3]; [7] -29% | [4]; [7] -13% | [5]; [7] -42% | [6]; [7] -19%
active: [1]; [8] 92% | [1]; at 50.0 µM 88% | [2]; [8] 94% | [2]; at 50.0 µM 92.8% | [3]; [8] 95% | [3]; at 50.0 µM 90.2% | [4]; [8] 83% | [4]; at 50.0 µM 91% | [5]; [8] 97% | [5]; at 50.0 µM 91.3% | [6]; [8] 94% | [6]; at 50.0 µM 86.7%

CC(C)(C)c1cc(C(O)(C(F)(F)F)C(F)(F)F)c(Cl)c(C(O)(C(F)(F)F)C(F)(F)F)c1
inactive: [1]; [7] 10% | [2]; [7] 13% | [3]; [7] 11% | [4]; [7] 24% | [5]; [7] 14% | [6]; [7] 8%
active: [1]; [8] 99% | [1]; at 50.0 µM 99.5% | [2]; [8] 98% | [2]; at 50.0 µM 99.7% | [3]; [8] 99% | [3]; at 50.0 µM 99.7% | [4]; [8] 99% | [4]; at 50.0 µM 99% | [5]; [8] 99% | [5]; at 50.0 µM 99.8% | [6]; [8] 99% | [6]; at 50.0 µM 99.5%

O=C(Nc1ccc(Cl)cc1)OCCOCCOC(=O)Nc1ccc(Cl)cc1
active: [1]; [8] 97% | [1]; at 50.0 µM 95.8% | [2]; [8] 97% | [2]; at 50.0 µM 97% | [3]; [8] 93% | [3]; at 50.0 µM 97.9% | [4]; [8] 97% | [4]; at 50.0 µM 98.2% | [5]; [8] 97% | [5]; at 50.0 µM 98.7% | [6]; [8] 96% | [6]; at 50.0 µM 98%
inactive: [1]; [7] 9% | [2]; [7] 0% | [3]; [7] 25% | [4]; [7] 6% | [5]; [7] -7% | [6]; [7] 4%

Cc1ccccc1N=Nc1sc(N)nc1-c1ccccc1
active: [1]; [8] 94% | [2]; [8] 98% | [3]; [8] 95% | [4]; [8] 88% | [5]; [8] 98% | [6]; [8] 95%
inactive: [1]; [7] -6% | [1]; at 50.0 µM 33.5% | [2]; [7] 8% | [2]; at 50.0 µM 22.2% | [3]; [7] -2% | [3]; at 50.0 µM 54.8% | [4]; [7] -1% | [4]; at 50.0 µM -4.85% | [5]; [7] -7% | [5]; at 50.0 µM 30.6% | [6]; [7] -1% | [6]; at 50.0 µM 43.7%

CC(C)c1ncc(-c2ccccc2)cc1-c1ccccc1
active: [1]; [8] 93% | [1]; at 50.0 µM 95.7% | [2]; [8] 96% | [2]; at 50.0 µM 97.5% | [3]; [8] 94% | [3]; at 50.0 µM 97.7% | [4]; [8] 86% | [4]; at 50.0 µM 78.8% | [5]; [8] 95% | [5]; at 50.0 µM 98.5% | [6]; [8] 95% | [6]; at 50.0 µM 96%
inactive: [1]; [7] -2% | [2]; [7] -3% | [3]; [7] -1% | [4]; [7] 2% | [5]; [7] 6% | [6]; [7] -7%
